Measurements published in PubChem BioAssay AID743019 (Broad Institute, 2013).
Hit rate of the full screen: of about 1,000 compounds, about 25 (2%) were called active.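 The calls were made as follows: active = rising signal whose fitted curve reaches the 0.54 level within the top valid dose, showing a melting point (actives reach about 13 µM in these data); inactive = the rest, including activity in the opposite direction.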 These entries were drawn from the full list.

Assay: compound-only thermal shift signal without protein, dose response, artefact control for FGF22 binder project, biochemical, cherry-picked samples, RT-PCR instrument (AID 743019); also: value is where the raw curve crosses a fixed level and not half-maximal
Conditions: compound-only SYPRO orange thermal shift counter-screen, no protein; at 38 µM (top of the series) unless noted

**Q.** Which outcome does the source give for `COc1cc([N+](=O)[O-])ccc1NC(=O)CN1CCCC1` here?
**A.** inactive

**Q.** For `C[C@H]1CN([C@@H](C)CO)C(=O)Cc2cc(NC(=O)Cc3cn(C)c4ccccc34)ccc2O[C@@H]1CN(C)Cc1ccccc1`, which outcome is on record?
**A.** inactive [at 42 µM]

**Q.** With `Cc1ccc(S(=O)(=O)N(C)C[C@@H]2Oc3cc(C4=CCCC4)ccc3S(=O)(=O)N([C@@H](C)CO)C[C@@H]2C)cc1` as the compound, how does the outcome read?
**A.** inactive [at 42 µM]

**Q.** Which outcome does the source give for `O=C(NN1C(=O)C2C3C=CC(O3)C2C1=O)c1ccccc1` (stereo not given) here?
**A.** inactive

**Q.** With `O=C(N[C@@H]1C=C[C@H](CC(=O)N2CCCCC2)O[C@H]1CO)c1cccc(F)c1` as the compound, how does the outcome read?
**A.** inactive

**Q.** With `CCn1ccnc1CN(C)C(=O)c1ccc2nc(Cc3ccc(OC)cc3)oc2c1` as the compound, how does the outcome read?
**A.** inactive

**Q.** With `C[C@@H]1CN([C@@H](C)CO)S(=O)(=O)c2ccc(-c3ccncc3)cc2O[C@@H]1CN(C)C(=O)Nc1ccc(F)cc1` as the compound, how does the outcome read?
**A.** inactive

**Q.** For `O=C(N/N=C/c1ccc([N+](=O)[O-])cc1)c1c[nH]c2ccccc12`, which outcome is on record?
**A.** inactive

**Q.** For `COc1ccccc1NC(=O)N1[C@H](C#N)[C@H](c2ccccc2)[C@H]1CO`, which outcome is on record?
**A.** inactive [at 42 µM]

**Q.** Which outcome does the source give for `O=C(NCCc1c[nH]c2ccccc12)C(=O)NCC1CCCO1` (stereo not given) here?
**A.** inactive

**Q.** With `O=C(c1ccccc1F)N1CC(=O)N2[C@H](C1)[C@H](c1ccc(-c3ccc(F)cc3)cc1)[C@@H]2CO` as the compound, how does the outcome read?
**A.** inactive [at 42 µM]

**Q.** Which outcome does the source give for `CS(=O)(=O)c1ccc2nc(NC(=O)c3ccc(Cl)nc3)sc2c1` here?
**A.** inactive

**Q.** With `OC[C@H]1[C@H](c2ccc(-c3cccnc3)cc2)[C@H]2CN(Cc3ccccn3)CCCCN21` as the compound, how does the outcome read?
**A.** inactive

**Q.** With `O=C(Nc1ccccc1F)N1[C@H](CO)[C@H]2c3ccccc3NC[C@H]21` as the compound, how does the outcome read?
**A.** inactive [at 42 µM]

**Q.** Which outcome does the source give for `NS(=O)(=O)c1cccc(NC(=O)COC(=O)c2cc([N+](=O)[O-])ccc2N2CCCC2)c1` here?
**A.** inactive

**Q.** Which outcome does the source give for `Cc1ccc(NC(=O)Nc2cccnc2)cc1` here?
**A.** inactive

**Q.** With `O=C(N/N=C/c1ccc(Cl)c(Cl)c1)c1ccc2nc[nH]c2c1` as the compound, how does the outcome read?
**A.** inactive

**Q.** For `Cc1ccc(S(=O)(=O)Nc2nc3ccccc3s2)cc1[N+](=O)[O-]`, which outcome is on record?
**A.** inactive

**Q.** Which outcome does the source give for `O=C(Nc1nnc(-c2ccccc2F)s1)c1ccccc1F` here?
**A.** inactive

**Q.** With `O=C(C[C@H]1CC[C@H]2[C@@H](COC[C@H](O)CN2S(=O)(=O)c2cccc(Cl)c2)O1)Nc1ccccc1` as the compound, how does the outcome read?
**A.** inactive [at 42 µM]

**Q.** With `COCCN(C(=O)C(C)C)c1nnc(-c2ccc(C(C)(C)C)cc2)s1` as the compound, how does the outcome read?
**A.** inactive

**Q.** Which outcome does the source give for `C[C@H]1CN([C@@H](C)CO)S(=O)(=O)c2ccc(C3=CCCC3)cc2O[C@H]1CN(C)C(=O)Nc1ccc2c(c1)OCO2` here?
**A.** inactive [at 42 µM]

**Q.** For `COc1ccc(-c2cc(=O)oc3cc(OCC(=O)N[C@@H](Cc4c[nH]c5ccccc45)C(=O)O)ccc23)cc1`, which outcome is on record?
**A.** inactive

**Q.** With `O=S(=O)(ON(c1ccccc1)S(=O)(=O)c1ccccc1)c1ccccc1` as the compound, how does the outcome read?
**A.** inactive

**Q.** Which outcome does the source give for `O=C(Cc1cccnc1)N[C@H]1CC[C@H](CCn2cc(-c3ccccc3F)nn2)O[C@H]1CO` here?
**A.** inactive

**Q.** For `CC(=O)Nc1ccc(S(=O)(=O)N(CCc2ccccc2)CC(=O)N/N=C/c2ccc(C(=O)O)cc2)cc1`, which outcome is on record?
**A.** inactive

**Q.** For `CCCOc1ccc(NC(=O)CC2C(=O)N(C)C(=S)N2Cc2ccc3c(c2)OCO3)cc1` (stereo not given), which outcome is on record?
**A.** inactive

**Q.** For `CC(C)NC(=O)N1C[C@@H]2[C@H](c3ccccc31)[C@H](CO)N2C(=O)c1ccccn1`, which outcome is on record?
**A.** inactive [at 42 µM]

**Q.** With `O=C(N/N=C/c1ccc(OCc2ccccc2)cc1)c1ccc(O)cc1` as the compound, how does the outcome read?
**A.** inactive

**Q.** For `C[C@@H]1CCCCO[C@@H](CN(C)Cc2ccncc2)[C@H](C)CN([C@H](C)CO)C(=O)c2cc(NC(=O)Cc3ccccc3)ccc2O1`, which outcome is on record?
**A.** inactive

**Q.** With `Cc1cccc(S(=O)(=O)N2C[C@@H](O)COC[C@H]3O[C@H](CC(=O)Nc4ccc(-c5ccccc5)cc4)CC[C@@H]32)c1` as the compound, how does the outcome read?
**A.** inactive [at 42 µM]

**Q.** For `CN1C(=O)c2cccc3c(N)ccc(c23)C1=O`, which outcome is on record?
**A.** inactive

**Q.** Which outcome does the source give for `CN1C(=O)c2cc(NC(=O)c3cccc(F)c3)ccc2OC[C@@H]2O[C@H](CC(=O)N3CCc4ccccc4C3)CC[C@@H]21` here?
**A.** inactive

**Q.** With `COc1ccccc1C(=O)NNC(=O)c1ccc(NC(=O)c2ccccc2)cc1` as the compound, how does the outcome read?
**A.** inactive

**Q.** Which outcome does the source give for `C[C@@H]1CN([C@H](C)CO)S(=O)(=O)c2ccc(-c3ccncc3)cc2O[C@@H]1CN(C)C(=O)Nc1ccc(C(F)(F)F)cc1` here?
**A.** inactive

**Q.** Which outcome does the source give for `Cc1c(CCO)sc[n+]1CC(=O)OC12CC3CC(CC(C3)C1)C2` here?
**A.** inactive

**Q.** With `COc1ccc(-c2ccc([C@H]3[C@H]4CN(C(=O)c5ccc6c(c5)OCO6)CCCCN4[C@H]3CO)cc2)cc1` as the compound, how does the outcome read?
**A.** inactive [at 42 µM]

**Q.** With `CC(=O)N1c2ccc(S(=O)(=O)N3CCC(C(=O)NCc4ccc(F)cc4)CC3)cc2CC1C` (stereo not given) as the compound, how does the outcome read?
**A.** inactive

**Q.** Which outcome does the source give for `CC(C)NC(=O)N(C)C[C@@H]1Oc2c(NC(=O)c3nc4ccccc4s3)cccc2C(=O)N([C@H](C)CO)C[C@H]1C` here?
**A.** inactive [at 42 µM]

**Q.** With `CCCCN1CC(N2CCN(Cc3cccc(C)c3)CC2)CS1(=O)=O` (stereo not given) as the compound, how does the outcome read?
**A.** inactive

**Q.** Which outcome does the source give for `Cc1ccc(NC(=O)O/N=C/c2cccc([N+](=O)[O-])c2)cc1` here?
**A.** inactive

**Q.** With `CC(=O)NC[C@@H]1[C@@H](c2ccccc2)[C@@H](CO)N1C(=O)Cc1cccnc1` as the compound, how does the outcome read?
**A.** inactive [at 42 µM]

**Q.** With `O=C(COc1ccc([N+](=O)[O-])cc1)Nc1cccc(C(=O)Nc2ccccc2C(=O)O)c1` as the compound, how does the outcome read?
**A.** inactive

**Q.** Which outcome does the source give for `CC(C)(C)N1C(=O)c2c(C(=O)OCc3ccccc3)[nH]c(-c3ccccc3)c2C1=O` here?
**A.** inactive

**Q.** Which outcome does the source give for `COc1cc(NC(=O)c2ccc3c(c2)OCO3)ccc1NC(=O)c1cccs1` here?
**A.** inactive

**Q.** With `O=C(C[C@H]1C[C@@H]2c3cc(NC(=O)Nc4ccc(C(F)(F)F)cc4)ccc3O[C@@H]2[C@@H](CO)O1)NCC1CC1` as the compound, how does the outcome read?
**A.** inactive [at 10 µM]

**Q.** Which outcome does the source give for `CNC[C@@H]1Oc2ccc(NC(=O)C3CCCCC3)cc2C(=O)N([C@@H](C)CO)C[C@H]1C` here?
**A.** inactive

**Q.** For `COCC(=O)Nc1ccc2c(c1)OC[C@H](C)N(C)C[C@@H](C)[C@@H](OC)CN(C)C2=O`, which outcome is on record?
**A.** inactive [at 42 µM]

**Q.** For `O=C(N/N=C/c1c[nH]c2ccccc12)c1cc2ccccc2o1`, which outcome is on record?
**A.** inactive

**Q.** For `Cc1ccc(S(=O)(=O)NCCC(=O)Nc2ccc(C)c(Cl)c2)cc1C`, which outcome is on record?
**A.** inactive
